Screening data: PubChem BioAssay, several laboratories
Compounds with a hit are over-represented: about 0.73% of the library has one in this group of screens.
BioA inh: M. tuberculosis BioA enzyme inhibitors, primary screen, biochemical, plate reader, single point, HTS; purified M. tuberculosis BioA enzyme; inhibition, % at 9.99 µM; 0.096% of 360,000 active; AID 602481, 2012; in the data active means inhibition above about 40%
TcdB GH inh: TcdB glycohydrolase inhibitors, primary screen, biochemical, single point, plate reader. inhibition, % at 9.99 µM. 0.24% of 350,000 active. Toxin B (Clostridioides difficile), P18177. AID 652162, 2013. TcdB glycohydrolase enzymatic assay; in the data active means inhibition above about 10%
Target sequence (P18177 whole entry, looked up): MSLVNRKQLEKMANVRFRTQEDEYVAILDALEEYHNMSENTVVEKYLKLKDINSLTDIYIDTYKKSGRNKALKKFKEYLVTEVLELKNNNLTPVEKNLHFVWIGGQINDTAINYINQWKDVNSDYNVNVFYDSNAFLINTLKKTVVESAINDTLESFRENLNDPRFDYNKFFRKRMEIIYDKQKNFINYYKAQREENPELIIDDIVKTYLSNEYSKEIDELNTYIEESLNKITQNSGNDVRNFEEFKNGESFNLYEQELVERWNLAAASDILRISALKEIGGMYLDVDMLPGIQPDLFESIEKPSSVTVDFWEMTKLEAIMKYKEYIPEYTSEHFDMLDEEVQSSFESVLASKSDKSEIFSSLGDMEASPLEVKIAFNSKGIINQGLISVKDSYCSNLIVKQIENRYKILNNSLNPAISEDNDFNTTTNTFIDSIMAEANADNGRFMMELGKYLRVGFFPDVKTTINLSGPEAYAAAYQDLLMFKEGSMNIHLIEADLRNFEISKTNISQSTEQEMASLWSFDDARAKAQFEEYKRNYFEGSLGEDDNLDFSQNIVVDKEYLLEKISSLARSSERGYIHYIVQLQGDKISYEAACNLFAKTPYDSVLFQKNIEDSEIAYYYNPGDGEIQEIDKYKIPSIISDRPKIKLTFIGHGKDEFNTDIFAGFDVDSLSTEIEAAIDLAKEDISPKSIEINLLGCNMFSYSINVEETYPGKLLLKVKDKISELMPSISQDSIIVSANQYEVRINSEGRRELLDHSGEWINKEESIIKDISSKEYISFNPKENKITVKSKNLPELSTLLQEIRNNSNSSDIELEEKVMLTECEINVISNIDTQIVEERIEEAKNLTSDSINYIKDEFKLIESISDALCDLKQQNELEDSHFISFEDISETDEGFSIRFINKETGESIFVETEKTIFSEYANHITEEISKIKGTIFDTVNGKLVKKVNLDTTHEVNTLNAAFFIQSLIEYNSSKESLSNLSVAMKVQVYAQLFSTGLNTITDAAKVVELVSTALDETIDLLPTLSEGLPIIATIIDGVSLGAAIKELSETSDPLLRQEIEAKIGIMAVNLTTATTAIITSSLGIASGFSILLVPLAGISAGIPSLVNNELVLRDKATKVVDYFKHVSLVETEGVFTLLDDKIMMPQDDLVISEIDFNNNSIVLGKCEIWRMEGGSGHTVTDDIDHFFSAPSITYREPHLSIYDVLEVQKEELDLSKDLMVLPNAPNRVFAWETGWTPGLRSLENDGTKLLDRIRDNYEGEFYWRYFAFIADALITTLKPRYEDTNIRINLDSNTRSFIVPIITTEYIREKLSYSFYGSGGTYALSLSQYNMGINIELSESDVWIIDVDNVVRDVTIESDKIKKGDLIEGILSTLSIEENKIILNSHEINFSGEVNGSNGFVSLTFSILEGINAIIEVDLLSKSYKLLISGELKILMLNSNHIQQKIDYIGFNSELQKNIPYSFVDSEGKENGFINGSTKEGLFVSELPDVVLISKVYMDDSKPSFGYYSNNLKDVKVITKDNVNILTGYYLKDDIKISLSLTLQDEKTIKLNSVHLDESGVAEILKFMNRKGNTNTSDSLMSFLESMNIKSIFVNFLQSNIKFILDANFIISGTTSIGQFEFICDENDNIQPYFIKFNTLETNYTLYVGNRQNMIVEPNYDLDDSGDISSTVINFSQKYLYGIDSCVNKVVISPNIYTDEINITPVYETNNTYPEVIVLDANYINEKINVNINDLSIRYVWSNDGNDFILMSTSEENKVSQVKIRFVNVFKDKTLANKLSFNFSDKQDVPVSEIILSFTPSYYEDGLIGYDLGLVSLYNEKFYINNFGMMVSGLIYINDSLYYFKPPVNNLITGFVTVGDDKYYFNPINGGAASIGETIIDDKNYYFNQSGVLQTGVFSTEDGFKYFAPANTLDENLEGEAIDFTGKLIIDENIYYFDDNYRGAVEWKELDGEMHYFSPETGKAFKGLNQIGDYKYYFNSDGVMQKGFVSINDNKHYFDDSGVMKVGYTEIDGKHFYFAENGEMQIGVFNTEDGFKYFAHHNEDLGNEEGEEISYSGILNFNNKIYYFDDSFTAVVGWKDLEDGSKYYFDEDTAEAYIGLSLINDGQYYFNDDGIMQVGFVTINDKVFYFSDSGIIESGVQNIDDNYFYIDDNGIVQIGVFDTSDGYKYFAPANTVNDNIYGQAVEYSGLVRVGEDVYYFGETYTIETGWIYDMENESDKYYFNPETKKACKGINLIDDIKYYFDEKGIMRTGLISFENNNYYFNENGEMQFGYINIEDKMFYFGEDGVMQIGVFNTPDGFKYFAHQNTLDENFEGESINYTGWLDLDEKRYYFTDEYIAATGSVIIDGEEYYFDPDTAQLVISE
DUSP3 inh: VHR1 phosphatase inhibitors, primary screen, biochemical, absorbance, uHTS | recombinant VHR phosphatase, pNPP absorbance | inhibition, % at 13.3 µM | 0.52% of 290,000 active | Dual specificity protein phosphatase 3 (Homo sapiens), P51452; in the data active means inhibition above about 50%
Yp Topo-I inh: Yersinia pestis topoisomerase I inhibitors, primary screen, biochemical, cleavage product accumulation, plate reader, single point. DNA topoisomerase I (Yersinia pestis CO92). Y. pestis Topo-I cleavage product accumulation. activity, % at 10 µM. 0.064% of 360,000 active. AID 504884, 2011; in the data active means activity above about 50%, passing the limit was not always enough
Vc quorum ag: inducers of Vibrio cholerae quorum light production without autoinducers, primary screen, BH1578 luxS cqsA deficient, single point. V. cholerae BH1578 lux reporter, luminescence, 6 h. activation, % at 18.7 µM. 0.16% of 350,000 active; in the data active means activation mostly above about 9.7%, no sharp cut-off
Active calls of the source: *; i = inactive; . = no result shown; + = active, no number.

SMILES | BioA inh | TcdB GH inh | DUSP3 inh | Yp Topo-I inh | Vc quorum ag
CC(=O)c1cc2c(cc1NC(=O)CN1CCCCCCC1)OCO2 | -2.4 | . | -4.4 | 22.9 | i
Clc1ccc(N2CCN(c3ncnc4c3oc3ccccc34)CC2)cc1 | -1.0 | . | 50.5* | 5.3 | 5.3
Nc1nonc1-n1nnc(C(=O)N/N=C/c2ccc(Cl)cc2Cl)c1CN1CCCC1 | -1.8 | 0.3 | 25.5 | -2.7 | i
O=C(N/N=C/C=C/c1ccccc1[N+](=O)[O-])c1ccncc1 | 4.4 | 1.0 | 37.9 | 2.2 | i
COc1cc(/C=C/C(=O)OCC(=O)N(C)Cc2ccccc2)ccc1O | 0.6 | 11.0* | . | 16.4 | -2.0
Cc1ccc(C)c(C(=O)COC(=O)CNS(=O)(=O)c2ccccc2)c1 | . | 1.0 | 7.4 | 7.2 | 0.3
C[C@@H]1CN([C@@H](C)CO)C(=O)c2cc(NC(=O)Nc3cccc4ccccc34)ccc2O[C@@H](C)CCCCO[C@@H]1CN(C)Cc1ccccc1 | 1.0 | 0.9 | . | . | .
COc1ccccc1S(=O)(=O)N1CC[C@@H]2[C@H]1c1cc(-c3ccccc3F)ccc1N[C@@H]2CO | -1.0 | -0.2 | . | . | .
CCOc1ccc(NC(=O)CC(Cc2cc(C)cc(C)c2)C(=O)O)cc1 (stereo not drawn) | -0.5 | 1.3 | 53.0* | 6.3 | 0.6
Fc1ccccc1-n1c(-c2ccc3ccccc3n2)n[nH]c1=S | 0.5 | 3.5 | 52.9* | 5.3 | -0.4
O=C(N/N=C/c1ccccn1)c1ccc([N+](=O)[O-])cc1Cl | 2.2 | 10.9* | 5.8 | 3.2 | i
CCc1nnc(NC(=O)Nc2ccc(OC)cc2)s1 | -1.7 | . | 16.6 | -5.5 | -3.0
CCc1ccc(S(=O)(=O)/N=C2/C=C(Sc3ncn[nH]3)C(=O)c3ccccc32)cc1 | . | . | 55.1* | -22.3 | -0.3
CCCCN(C(=O)NC(=O)Nc1ccccc1OCC)S(C)(=O)=O | -2.5 | . | 35.1 | -3.2 | 37.7*
CC(C)(/C=N/O)N(O)C=C1C=CC(=O)C=C1 | -0.3 | 5.2 | 16.2 | 4.9 | i
COc1ccccc1NC(=O)N1[C@H](CO)[C@H](c2ccccc2)[C@@H]1C#N | 6.5 | -0.2 | . | . | .
O=C(c1ccco1)N1CCN(C(=O)C2CC(c3ccc(Cl)cc3)=NO2)CC1 (stereo not drawn) | 1.5 | . | 58.9* | -1.4 | i
C[C@@H]1CCCCO[C@H](CN(C)C(=O)CCCN(C)C)[C@H](C)CN([C@@H](C)CO)C(=O)c2cc(NC(=O)c3ccncc3)ccc2O1 | 1.2 | . | . | . | .
Cc1cccc(NC(=O)CN(C)S(=O)(=O)c2cnc[nH]2)c1 | 3.4 | . | 16.5 | -1.0 | i
CC(C)C[C@H]1CN=C(Nc2ccccc2)N1CCCC1CCCC1 | 0.5 | 0.3 | 55.4* | 11.5 | 0.3
O=C1CC(C(=O)N2CCN(c3ccc(F)cc3)CC2)CN1CCc1ccccc1 (stereo not drawn) | 2.4 | -0.1 | 17.0 | 17.4 | -0.1
COC(=O)C(Cc1ccccc1)NC(=O)CSc1nc(C)cc(=O)[nH]1 (stereo not drawn) | 0.3 | 22.0* | -12.8 | 6.1 | -0.3
O=C(C[C@H]1CC[C@@H](NC(=O)C2CCOCC2)[C@H](CO)O1)NCc1ccccc1Cl | -0.1 | -2.7 | . | . | .
O=C(CN1CCN(c2ccccn2)CC1)Nc1ccccc1F | 1.7 | 1.6 | 57.0* | 5.3 | 1.2
O=C(Nc1ccccc1Oc1ccccc1)c1cnccn1 | -0.4 | . | 2.9 | 10.4 | -0.6
SMILES | BioA inh | TcdB GH inh | DUSP3 inh | Yp Topo-I inh | Vc quorum ag
O=c1c(OC2OC(CO)C(O)C(O)C2O)c(-c2ccc(O)c(O)c2)oc2cc(O)cc(O)c12 (stereo not drawn) | -0.5 | 14.1* | -3.0 | 0.3 | -5.3
Cc1ccc(S(=O)(=O)Nc2ccc3c(c2)C(=O)N([C@@H](C)CO)C[C@@H](C)[C@@H](CN(C)C(=O)NC(C)C)OCCCC[C@@H](C)O3)cc1 | 3.6 | 1.0 | . | . | .
O=C(N/N=C/C=C\c1ccccc1[N+](=O)[O-])c1cc(-c2ccc3ccccc3c2)n[nH]1 | -2.4 | -1.1 | 51.5* | 8.9 | -0.5
COc1ccc(/C=C2\SC(=S)N(CCCC(=O)Nc3cccc(C(=O)O)c3)C2=O)cc1OC | 0.2 | 1.6 | 5.4 | 18.1 | i
Nc1nonc1-n1nnc(C(=O)N/N=C/c2cccc(F)c2)c1CN1CCCC1 | -0.6 | 0.2 | . | 1.9 | 28.1*
COc1ccccc1/C=N/NC(=O)CC(=O)NCc1ccccc1 | 1.7 | 10.5* | -6.2 | 8.3 | -0.8
CCN(CC)CCC(=O)N1c2ccccc2CCc2ccc(NC(=O)OC)cc21 | -2.7 | 0.7 | -6.1 | -3.4 | -4.1
CCCCC(CC)C(=O)Nc1ccc(Nc2ccccc2)cc1 (stereo not drawn) | . | . | -6.7 | -9.1 | -0.3
Cn1cnnc1SCC(=O)NC1CCCCC1 | -1.5 | 15.0* | 13.1 | -11.1 | 3.7
Cc1cc(N/N=C/c2ccc(N(C)C)cc2)c2ccccc2n1 | 6.0 | 0.8 | 10.7 | 8.1 | -0.2
O=C(C[C@@H]1CC[C@H]2[C@@H](COC[C@@H](O)CN2C(=O)c2ccccc2F)O1)N1CCN(c2ccccc2)CC1 | -0.5 | 0.9 | . | . | .
CCOC(=O)c1c(C)[nH]c(C)c1C(=O)CSc1nc2ccccc2n1CC | . | 1.5 | 55.4* | 1.3 | -0.3
Cc1cccn2c(=S)[nH]nc12 | 0.0 | 16.2* | . | 7.7 | -7.1
O=C(CCCc1nc2ccccc2s1)Nc1ccccc1 | 0.8 | 0.8 | 13.1 | 17.1 | -0.1
COc1cccc(-c2ccc3c(c2)[C@@H]2[C@@H](CCN2S(=O)(=O)c2ccccc2OC)[C@H](CO)N3C)c1 | -1.1 | 0.3 | . | . | .
Cc1cc(/C=C(\C#N)C(=O)N2CCCCC2)cc(C)c1O | 0.4 | 12.1* | 57.6* | 8.6 | -4.8
O=C(C[C@H]1CC[C@H]2[C@@H](COC[C@@H](O)CN2C(=O)Nc2ccccc2)O1)NC1Cc2ccccc2C1 | -1.6 | -3.0 | . | . | .
Cc1ccc(C(=O)C2CCN(CC(=O)NCc3ccc(F)cc3)CC2)cc1 | -1.1 | 0.3 | 53.3* | 30.9 | -3.6
COc1ccc(-c2ccc3c(c2)[C@H]2[C@H](CCN2C(=O)Cc2cccnc2)[C@@H](CO)N3C)cc1 | 1.1 | 10.8* | . | . | .
NS(=O)(=O)c1ccc(CNC(=O)NC2(c3ccccc3)CC2)cc1 | -0.8 | 0.5 | 50.3* | -2.7 | -0.1
O=C(O)c1ccc(N=Cc2c(O)ccc3ccccc23)cc1 | -0.9 | 0.0 | -8.4 | -13.3 | 0.4
O=C(Nc1ccc2oc(=O)ccc2c1)c1ccc(-c2cccc([N+](=O)[O-])c2)o1 | -1.0 | -9.9 | 58.5* | -4.1 | -2.6
O=C(N/N=C/c1cccnc1)c1ccc([N+](=O)[O-])cc1Cl | . | . | 1.1 | -3.8 | 3.3
COc1ccc(N2CC(C(=O)N[C@@H](CC(C)C)C(=O)NC3CCCCC3)CC2=O)cc1 (stereo partly drawn) | . | 0.1 | 55.5* | -10.8 | -4.3
O=C(Cn1nc(C(=O)O)c2ccccc2c1=O)Nc1cc(Cl)cc(Cl)c1 | 0.8 | 0.9 | 25.2 | -3.8 | -0.1
COCC(=O)N1CC[C@@H]2[C@H]1c1cc(-c3ccc(F)cc3)ccc1N(C)[C@H]2CO | 13.0 | 14.7* | . | . | .
OCCN1CCN(CC(O)COCC2COc3ccccc3O2)CC1 (stereo not drawn) | -2.4 | 1.3 | 24.2 | 5.3 | i
